KB-3-1 tox: kills parental KB-3-1 adenocarcinoma cells. KB-3-1 viability, CellTiter-Glo ATP luminescence, 72 h. Potency, µM (top dose mostly 46.1 µM), hits mostly cytotoxic. hit rate 1.4% among 400,000. AID 1347075; further: nearly all actives have a fitted effect of over 60% in size
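Here the drug-naive KB-3-1 line serves as comparator for MDR sub-line selectivity; cells received compound titrations, 72 h at 37 °C, then CellTiter-Glo readout.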
HT1080 IDH1KD tx: kills HT-1080 cells with IDH1 knockdown; HT-1080 IDH1 knockdown viability, ATP luminescence, 48 h; hit rate 2% among 360,000; Potency, µM (titrated, usually from 46.1 µM), for inactives: at the highest dose activity, negative = toxicity, actives largely listed as cytotoxic;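 further: 0% = DMSO wells and -100% = cell-free medium wells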
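Cytotoxicity counter-line: IDH1KD HT-1080, 48 h, CellTiter-Glo. Curves classed by r2, magnitude and activity.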
KB-V1 MDR tox: KB-V1 MDR subline cytotoxicity; KB-V1 MDR cells viability, CellTiter-Glo, 72 h; Potency, µM (doses to about 46.1 µM), actives largely listed as cytotoxic; hit rate 3.4% among 400,000; AID 1347076; further: nearly all actives have a fitted effect of over 60% in size
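Compound-treated KB-V1 multidrug-resistant cells, 72 h, 37 degrees C; viability by CellTiter-Glo. Fitted qHTS curves give the values.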
HT1080NT lethal: kills 2HG-producing HT-1080-NT fibrosarcoma cells; HT-1080-NT fibrosarcoma viability, CellTiter-Glo ATP luminescence, 48 h; Potency, µM (series often up to 46.1 µM), for the others: top-dose activity, negative = less viability, usual class: cytotoxic; hit rate 1.6% among 360,000; AID 686970;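 further: NT is the 2HG producing partner of a matched IDH1 knockdown line; 0% = DMSO-treated cells and -100% = media-only wells without cells; nearly all actives have a fitted effect of over 55% in size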
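Toxicity toward the 2HG-producing NT line was scored as %Activity, normalised to DMSO and no-cell wells, from CellTiter-Glo luminescence after 48 hours' treatment.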
TDP1 cell noCPT: qHTS for Inhibitors of human tyrosyl-DNA phosphodiesterase 1 (TDP1): qHTS in cells in absence of CPT. hit rate 15% among 420,000. AID 686978, 2013. DT40 Tdp1-/- hTDP1 cells, no CPT, ATP luminescence, 48 h. Potency, µM (titrated, usually from 46.2 µM), inactives show top-dose activity change, negative = growth inhibition, hits mostly inhibitors; further: nearly all actives have a fitted effect of over 55% in size
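Cells were dispensed at 400 per well, compounds added by pin tool, plates incubated ≥48 hr at 37 °C, then CellTiter-Glo added for 30 min at room temperature before luminescence reading. Line: DT40 Tdp1-/- complemented with hTDP1; camptothecin omitted.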
TDP1 cell CPT: DT40-hTDP1 cell growth loss with CPT | Potency, µM (doses to about 46.2 µM), inactives show at the top dose activity change, negative = growth inhibition, usual class: inhibitors | hit rate 12% among 420,000 | AID 686979 | chicken DT40 Tdp1-/-;hTDP1 cells + 20 nM CPT, ATP luminescence, 48 h; further: nearly all actives have a fitted effect of over 55% in size
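Chicken DT40 Tdp1-/- cells stably complemented with human TDP1 were seeded at 400 cells/well in medium containing 20 nM camptothecin, exposed to pin-transferred compounds, and grown at 37 °C for at least 48 hr. Viability was read as ATP luminescence.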
The depositor's hits bear a star; i = inactive; ? = inconclusive; nt = not tested or not shown; [ ] = remark or other dose. Shown are actives, neighbours in structure and some others; about 19% of the full set was active somewhere. The call rests on the fitted dose curve; in most records, active means well fitted curve in the direction sought with a large enough effect; inconclusive means small, poorly fitted or top-dose-only effect, or another doubt; inactive means no such curve, though single readings can be large; an effect the other way counts as inactive or inconclusive. Unless noted, on the % scale 0 is the no-effect control and ±100 the full control effect; potency means the concentration at half of the fitted maximal effect.

SMILES | KB-3-1 tox | HT1080 IDH1KD tx | KB-V1 MDR tox | HT1080NT lethal | TDP1 cell noCPT | TDP1 cell CPT
O=C(C[C@@H]1C=C[C@@H](NC(=O)C2CC2)[C@@H](CO)O1)NCc1ccccc1Cl | i | 24% | i | 12% | -5% | -5%
COc1ccc(NC(=O)c2cccc3ccccc23)cc1 | ? | ? | ? | -26% | 21µM* | 18µM*
Cc1c(C#N)c(N=CN(C)C)c(C(=O)c2ccc(Br)cc2)n1-c1ccccc1 | i | -7% | i | 2% | -29% | -16%
CCCNC(C)(C)COC(=O)c1ccccc1 | i | 7% | i | -26% | -3% | 8%
COc1cc(OC)c(NC(=O)N2CCCn3nc(C)cc32)cc1Cl | i | nt | i | nt | -29% | 2%
COc1ccccc1Nc1sc(C(=O)c2ccc3c(c2)OCO3)c(N)c1S(=O)(=O)c1ccccc1 | i | nt | ? | nt | nt | nt
O=C(C1=C[C@H](c2csc3ccccc23)C[C@H](OCc2ccc(CO)cc2)O1)N1CCCCCCC1 | i | -22% | i | -22% | 21µM* | ?
CCOC(=O)Cn1c(=O)n(C2CCCCC2)c2nc(-c3ccc(CC)cc3)nc(C(N)=O)c21 | 8.2µM* | nt | i | nt | nt | nt
Cc1ccc(C)c(NC(=O)Cn2cnc3nc4c(cc3c2=O)CCCC4)c1 | i | nt | i | nt | ? | -29%
Cc1noc(/C=C/N(C)C)c1S(=O)(=O)N1CCCC(C(=O)NC(C)c2ccccc2)C1 (stereo unspecified) | i | 0% | i | 0% | -17% | -16%
Cc1onc(-c2ccccc2)c1C(=O)Nc1sc2c(c1C#N)CCC(C)C2 (stereo unspecified) | ? | 0%[9.24 µM] | ? | 13µM* | ? | ?
CCOC(=O)CSc1nc2ccc(NC(=O)CSc3nnnn3Cc3ccccc3)cc2s1 | ? | -8% | i | -6% | -13% | -14%
COc1cc(/C=C2/CCc3ccccc3C2=O)cc(OC)c1OC | ? | -23% | 12µM* | -17% | 15µM* | ?
O=S1(=O)[C@H]2C[C@H](CO)O[C@@]2(CO)CN1Cc1ccc(-c2cccc(Cl)c2)cc1 | i | -3% | i | -4% | ? | 21µM*
CCCCNC(=O)c1sc2ncnc(N3CCc4ccccc4C3)c2c1C | i | -10% | i | -14% | 8.2µM* | 15µM*
CN1OC[C@@H]2CN(Cc3ccccc3)[C@H](c3cccc(Oc4ccccc4)c3)C[C@@H]21 | i | -18% | i | -4% | 23µM* | 26µM*
Cc1cc(S(=O)(=O)N2CCCC(C)C2)ccc1-n1cnnn1 (stereo unspecified) | i | -6% | ? | -1% | -18% | -1%
Cc1ccc(NC(=O)C2CCCN2C(=O)NC2CCCCC2)cc1 (stereo unspecified) | i | 7% | i | 4% | 11% | 5%
COc1ccc(NC(=O)c2c(NCc3sccc3C)sc3c2CCCCC3)c(OC)c1 | i | nt | i | nt | 3.3µM* | 3.3µM*
O=C(c1cccs1)N1CCN(S(=O)(=O)c2ccccc2)CC1 | i | -5% | i | 8% | 1% | -15%
C=CCOc1cccn2c(N(C)C(=O)c3ccccc3F)c(CC)nc12 | i | 6% | i | 11% | -27% | -50%
CC(C)c1ccc(NC(=O)CCS(=O)(=O)c2ccc(Br)s2)cc1 | i | nt | i | nt | 16µM* | 18µM*
Cc1cccc(-c2cc3nc(C)cc(N4CC(C)CC(C)C4)n3n2)c1 (stereo unspecified) | i | 14% | i | 10% | 16µM* | 16µM*
CN(C)c1nc(/C=C(\C#N)C(N)=O)c(Cl)n1-c1ccc(F)cc1 | ? | 2% | i | 10% | 21µM* | 16µM*
CCS(=O)(=O)N1CCc2cc(C(=O)Nc3cccc(C)c3C)ccc21 | i | nt | i | nt | ? | ?
SMILES | KB-3-1 tox | HT1080 IDH1KD tx | KB-V1 MDR tox | HT1080NT lethal | TDP1 cell noCPT | TDP1 cell CPT
Cc1ccc(-c2cnc3c(Nc4cccc(OC(F)(F)C(F)F)c4)nccn23)cc1 | i | ? | i | 20% | 16µM* | 23µM*
CCCCCC(=O)N1C[C@@H](n2cc(C3CC3)nn2)[C@H](O)C[C@@H]1c1ccccc1 | i | -2% | i | -3% | ? | ?
COC(=O)c1cc(OC)c(OC)cc1NC(=O)Cc1ccccc1[N+](=O)[O-] | i | ? | 2.3µM* | 1% | -10% | ?
Cc1c(S(=O)(=O)N2CCN(c3cccc(Cl)c3)CC2)c(=O)n(C)c(=O)n1C | i | -1% | i | -2% | 0% | 11%
COc1ccc(/C=C2/CCCC(CN(C)C)C2=O)cc1 (stereo unspecified) | ? | 8.2µM* | ? | 6% | 0.58µM* | 0.52µM*
CC1=CN2C(=N)/C(=C\c3cn(CCCOc4ccccc4)c4ccccc34)C(=O)N=C2S1 | i | ? | ? | ? | ? | 15µM*
O=C(N/N=C/c1cccc(Oc2ccccc2)c1)c1cccc(Br)c1 | i | -29% | i | -18% | 21µM* | ?
COc1ccc(N2CCN(S(=O)(=O)c3ccc4c(c3)CCCN4C(C)=O)CC2)cc1 | i | nt | i | nt | ? | 16µM*
